Test [1] concerns the target T1, Tyrosine-protein kinase ITK/TSK (Homo sapiens) (UniProt Q08881).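 Note: values are mean percent inhibition of ITK from the GSK PKIS screen.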
T1 sequence (whole entry): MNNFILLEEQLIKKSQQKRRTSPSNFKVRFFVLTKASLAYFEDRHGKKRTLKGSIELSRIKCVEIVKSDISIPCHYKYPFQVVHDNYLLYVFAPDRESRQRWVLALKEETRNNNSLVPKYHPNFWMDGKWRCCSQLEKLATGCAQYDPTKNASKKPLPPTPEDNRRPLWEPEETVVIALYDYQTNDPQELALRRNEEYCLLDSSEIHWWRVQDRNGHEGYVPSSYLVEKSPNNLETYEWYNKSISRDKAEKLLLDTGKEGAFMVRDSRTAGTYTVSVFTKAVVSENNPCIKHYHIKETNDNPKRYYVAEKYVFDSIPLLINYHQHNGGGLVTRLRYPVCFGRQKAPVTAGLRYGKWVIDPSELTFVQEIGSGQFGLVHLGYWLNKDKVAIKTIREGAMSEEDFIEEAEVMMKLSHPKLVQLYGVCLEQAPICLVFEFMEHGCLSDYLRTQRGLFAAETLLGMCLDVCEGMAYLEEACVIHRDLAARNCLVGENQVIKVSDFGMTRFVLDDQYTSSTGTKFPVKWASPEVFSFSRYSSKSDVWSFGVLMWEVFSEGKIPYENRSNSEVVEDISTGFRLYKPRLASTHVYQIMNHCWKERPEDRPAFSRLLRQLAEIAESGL
The following applies: at 1 µM.

The target of test [2] is Tyrosine-protein kinase JAK1 (Homo sapiens) (UniProt P23458). The following applies: at 0.1 µM.
For test [3] the target is unchanged. The following applies: at 1 µM.
Test [4] deals with Tyrosine-protein kinase JAK2 (Homo sapiens) (UniProt O60674). The note with it: at 0.1 µM.
Tyrosine-protein kinase JAK2 (Homo sapiens), sequence (O60674 whole entry): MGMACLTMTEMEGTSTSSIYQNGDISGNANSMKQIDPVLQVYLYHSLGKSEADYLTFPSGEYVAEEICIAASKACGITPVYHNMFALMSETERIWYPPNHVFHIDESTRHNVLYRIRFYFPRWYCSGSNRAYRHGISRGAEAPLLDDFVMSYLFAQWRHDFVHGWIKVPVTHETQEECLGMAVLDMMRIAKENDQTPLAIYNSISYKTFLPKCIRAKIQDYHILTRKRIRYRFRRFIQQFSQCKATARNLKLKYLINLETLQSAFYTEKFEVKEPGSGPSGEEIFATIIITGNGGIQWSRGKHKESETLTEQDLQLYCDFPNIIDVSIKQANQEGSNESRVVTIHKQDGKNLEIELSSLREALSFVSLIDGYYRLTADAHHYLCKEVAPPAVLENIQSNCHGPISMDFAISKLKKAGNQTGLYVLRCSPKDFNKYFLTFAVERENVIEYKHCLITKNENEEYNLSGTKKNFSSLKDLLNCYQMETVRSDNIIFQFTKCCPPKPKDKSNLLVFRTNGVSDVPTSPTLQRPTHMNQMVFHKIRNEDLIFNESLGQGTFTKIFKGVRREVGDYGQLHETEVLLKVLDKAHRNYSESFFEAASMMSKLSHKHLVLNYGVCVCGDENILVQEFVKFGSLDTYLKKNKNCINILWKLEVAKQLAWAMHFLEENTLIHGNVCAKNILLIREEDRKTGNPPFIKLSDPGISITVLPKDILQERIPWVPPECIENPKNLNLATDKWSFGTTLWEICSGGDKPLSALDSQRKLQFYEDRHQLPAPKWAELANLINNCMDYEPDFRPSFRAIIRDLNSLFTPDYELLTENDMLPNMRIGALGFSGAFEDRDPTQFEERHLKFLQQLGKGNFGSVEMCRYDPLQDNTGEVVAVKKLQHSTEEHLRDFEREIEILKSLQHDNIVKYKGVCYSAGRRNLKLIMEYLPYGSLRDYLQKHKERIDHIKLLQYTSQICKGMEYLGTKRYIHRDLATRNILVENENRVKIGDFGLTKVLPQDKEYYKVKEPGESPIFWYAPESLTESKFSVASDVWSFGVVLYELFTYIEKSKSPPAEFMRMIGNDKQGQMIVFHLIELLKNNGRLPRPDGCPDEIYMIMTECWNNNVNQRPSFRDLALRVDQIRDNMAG
Test [5] shares this target. The note with it: at 1 µM.
The target of test [6] is T2, Tyrosine-protein kinase JAK3 (Homo sapiens) (UniProt P52333).
T2 sequence (whole entry): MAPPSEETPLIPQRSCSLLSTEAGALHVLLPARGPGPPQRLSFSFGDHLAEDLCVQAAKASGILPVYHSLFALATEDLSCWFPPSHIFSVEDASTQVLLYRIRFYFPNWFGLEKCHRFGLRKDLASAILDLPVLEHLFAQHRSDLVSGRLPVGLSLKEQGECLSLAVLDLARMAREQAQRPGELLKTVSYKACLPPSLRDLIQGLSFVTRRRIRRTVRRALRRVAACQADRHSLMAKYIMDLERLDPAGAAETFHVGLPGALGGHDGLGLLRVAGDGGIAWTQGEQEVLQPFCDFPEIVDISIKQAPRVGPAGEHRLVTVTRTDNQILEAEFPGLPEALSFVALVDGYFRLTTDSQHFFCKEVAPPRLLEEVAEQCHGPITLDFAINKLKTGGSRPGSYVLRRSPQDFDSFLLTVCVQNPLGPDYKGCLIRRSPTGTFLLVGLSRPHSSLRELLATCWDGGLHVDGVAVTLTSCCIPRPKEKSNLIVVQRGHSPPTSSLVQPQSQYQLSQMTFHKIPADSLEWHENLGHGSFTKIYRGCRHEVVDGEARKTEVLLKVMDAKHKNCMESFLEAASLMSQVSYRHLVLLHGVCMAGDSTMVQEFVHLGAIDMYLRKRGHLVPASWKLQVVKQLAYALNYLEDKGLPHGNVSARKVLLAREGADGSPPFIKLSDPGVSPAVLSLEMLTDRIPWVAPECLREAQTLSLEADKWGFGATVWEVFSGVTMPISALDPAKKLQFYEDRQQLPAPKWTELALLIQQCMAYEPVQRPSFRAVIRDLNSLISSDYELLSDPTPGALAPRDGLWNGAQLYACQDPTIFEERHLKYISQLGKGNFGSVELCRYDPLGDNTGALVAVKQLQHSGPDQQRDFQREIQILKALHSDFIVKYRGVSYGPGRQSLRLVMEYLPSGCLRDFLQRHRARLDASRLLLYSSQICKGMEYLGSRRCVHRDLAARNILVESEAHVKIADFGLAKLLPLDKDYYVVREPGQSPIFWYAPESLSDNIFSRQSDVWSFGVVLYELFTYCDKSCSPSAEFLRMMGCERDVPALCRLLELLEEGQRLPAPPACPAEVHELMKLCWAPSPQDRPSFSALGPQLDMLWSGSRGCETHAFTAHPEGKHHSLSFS
The following applies: at 0.1 µM.

Test [7] has as its target T2, Tyrosine-protein kinase JAK3 (Homo sapiens). The following applies: at 1 µM.
The target in test [8] is Vascular endothelial growth factor receptor 2 (Homo sapiens) (UniProt P35968). The following applies: at 0.1 µM.
Vascular endothelial growth factor receptor 2 (Homo sapiens), sequence (P35968 whole entry): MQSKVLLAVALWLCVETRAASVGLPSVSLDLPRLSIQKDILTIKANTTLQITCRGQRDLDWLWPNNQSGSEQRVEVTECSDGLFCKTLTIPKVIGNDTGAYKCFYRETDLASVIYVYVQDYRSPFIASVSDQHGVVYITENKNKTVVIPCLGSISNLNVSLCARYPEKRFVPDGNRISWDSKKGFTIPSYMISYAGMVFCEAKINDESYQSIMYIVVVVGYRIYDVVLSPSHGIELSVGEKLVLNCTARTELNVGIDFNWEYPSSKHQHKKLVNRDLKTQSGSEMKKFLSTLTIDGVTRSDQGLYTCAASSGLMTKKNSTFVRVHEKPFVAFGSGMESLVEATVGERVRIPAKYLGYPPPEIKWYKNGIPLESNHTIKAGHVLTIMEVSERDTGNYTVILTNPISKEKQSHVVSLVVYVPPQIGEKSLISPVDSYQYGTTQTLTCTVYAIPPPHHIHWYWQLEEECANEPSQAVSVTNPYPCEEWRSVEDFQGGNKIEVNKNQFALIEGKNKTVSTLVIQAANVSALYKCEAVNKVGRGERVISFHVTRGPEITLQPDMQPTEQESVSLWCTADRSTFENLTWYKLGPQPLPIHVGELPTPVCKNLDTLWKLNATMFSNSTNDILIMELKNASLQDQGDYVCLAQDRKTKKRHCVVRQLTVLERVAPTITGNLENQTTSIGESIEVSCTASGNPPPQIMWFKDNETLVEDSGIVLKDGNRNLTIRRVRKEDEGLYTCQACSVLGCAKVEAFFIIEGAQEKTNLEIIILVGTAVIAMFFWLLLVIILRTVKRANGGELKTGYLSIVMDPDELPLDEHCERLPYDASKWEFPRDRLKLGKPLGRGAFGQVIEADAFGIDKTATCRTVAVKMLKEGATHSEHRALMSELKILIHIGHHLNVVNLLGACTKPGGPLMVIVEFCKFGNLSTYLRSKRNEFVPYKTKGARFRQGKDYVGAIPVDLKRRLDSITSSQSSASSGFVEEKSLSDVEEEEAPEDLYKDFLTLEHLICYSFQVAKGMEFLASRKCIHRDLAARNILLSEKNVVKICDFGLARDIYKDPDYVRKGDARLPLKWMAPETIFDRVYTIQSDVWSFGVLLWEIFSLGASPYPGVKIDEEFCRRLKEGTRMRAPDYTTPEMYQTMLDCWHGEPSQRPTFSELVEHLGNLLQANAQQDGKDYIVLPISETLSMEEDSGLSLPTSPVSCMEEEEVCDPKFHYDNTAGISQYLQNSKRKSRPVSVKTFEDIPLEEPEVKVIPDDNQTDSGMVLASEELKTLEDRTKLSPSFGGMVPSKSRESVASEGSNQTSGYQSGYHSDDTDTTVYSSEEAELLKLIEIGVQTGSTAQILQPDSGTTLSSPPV
Test [9] has the same target. The note with it: at 1 µM.
Test [10] deals with Mast/stem cell growth factor receptor Kit (Homo sapiens) (UniProt P10721). The note with it: at 0.1 µM.
Mast/stem cell growth factor receptor Kit (Homo sapiens), sequence (P10721 whole entry): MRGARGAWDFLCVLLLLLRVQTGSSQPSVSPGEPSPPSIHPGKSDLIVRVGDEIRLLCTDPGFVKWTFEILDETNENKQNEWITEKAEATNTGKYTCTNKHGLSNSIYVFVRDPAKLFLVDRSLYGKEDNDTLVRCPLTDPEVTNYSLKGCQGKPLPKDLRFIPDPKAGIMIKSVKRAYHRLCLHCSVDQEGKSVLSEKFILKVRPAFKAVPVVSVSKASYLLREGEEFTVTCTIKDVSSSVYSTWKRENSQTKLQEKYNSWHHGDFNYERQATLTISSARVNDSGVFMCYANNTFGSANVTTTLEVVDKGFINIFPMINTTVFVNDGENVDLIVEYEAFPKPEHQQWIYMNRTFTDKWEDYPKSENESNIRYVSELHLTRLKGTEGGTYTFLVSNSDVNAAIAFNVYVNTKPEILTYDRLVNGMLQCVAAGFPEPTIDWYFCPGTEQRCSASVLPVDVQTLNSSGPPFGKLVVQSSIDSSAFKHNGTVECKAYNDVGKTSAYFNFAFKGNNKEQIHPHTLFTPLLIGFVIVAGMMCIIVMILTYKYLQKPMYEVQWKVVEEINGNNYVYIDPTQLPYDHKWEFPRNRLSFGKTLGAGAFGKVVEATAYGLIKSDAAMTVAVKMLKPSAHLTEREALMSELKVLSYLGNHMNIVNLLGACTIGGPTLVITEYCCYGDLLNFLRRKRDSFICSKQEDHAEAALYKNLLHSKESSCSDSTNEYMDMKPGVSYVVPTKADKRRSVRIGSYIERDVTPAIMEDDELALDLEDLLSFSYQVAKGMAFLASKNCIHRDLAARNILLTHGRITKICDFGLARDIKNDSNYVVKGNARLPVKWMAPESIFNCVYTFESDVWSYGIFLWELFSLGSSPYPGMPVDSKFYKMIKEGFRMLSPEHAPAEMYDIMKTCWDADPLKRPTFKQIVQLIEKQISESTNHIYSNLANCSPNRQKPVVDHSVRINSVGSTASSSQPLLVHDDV
Test [11] has the same target. The note with it: at 1 µM.
For test [12], the system named is Mast/stem cell growth factor receptor Kit (Homo sapiens), P10721 [D816V]. The following applies: at 0.1 µM.
Mast/stem cell growth factor receptor Kit (Homo sapiens), P10721 [D816V], sequence (P10721 whole entry D816V): as the sequence (P10721 whole entry) above, with D816V counted along it
For test [13] the test system is unchanged. The following applies: at 1 µM.
Test [14] has as its system Mast/stem cell growth factor receptor Kit (Homo sapiens), P10721 [T670I]. The note with it: at 0.1 µM.
The test system is the same in test [15]. The note with it: at 1 µM.
Test [16] concerns Mast/stem cell growth factor receptor Kit (Homo sapiens), P10721 [V560G]. The note with it: at 0.1 µM.
Mast/stem cell growth factor receptor Kit (Homo sapiens), P10721 [V560G], sequence (P10721 whole entry V560G): as the sequence (P10721 whole entry) above, with V560G counted along it
The test system is the same in test [17]. The following applies: at 1 µM.
In test [18] the target is Tyrosine-protein kinase Lck (Homo sapiens) (UniProt P06239). The note with it: at 0.1 µM.
Tyrosine-protein kinase Lck (Homo sapiens), sequence (P06239 2-509 limits assumed): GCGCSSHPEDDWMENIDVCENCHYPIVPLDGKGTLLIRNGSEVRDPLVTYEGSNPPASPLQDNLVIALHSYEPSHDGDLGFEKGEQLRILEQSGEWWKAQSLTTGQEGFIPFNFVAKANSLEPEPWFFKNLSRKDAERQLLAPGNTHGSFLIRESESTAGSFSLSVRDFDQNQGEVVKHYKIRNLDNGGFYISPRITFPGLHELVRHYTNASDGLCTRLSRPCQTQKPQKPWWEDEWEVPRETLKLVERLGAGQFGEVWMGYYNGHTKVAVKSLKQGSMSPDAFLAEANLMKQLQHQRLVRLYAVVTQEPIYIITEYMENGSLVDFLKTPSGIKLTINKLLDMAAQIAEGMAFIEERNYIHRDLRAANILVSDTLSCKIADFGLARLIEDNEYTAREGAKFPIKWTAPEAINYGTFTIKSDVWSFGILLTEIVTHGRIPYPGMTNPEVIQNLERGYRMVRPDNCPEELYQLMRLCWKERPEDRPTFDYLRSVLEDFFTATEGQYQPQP
For test [19] the target is unchanged. The note with it: at 1 µM.
Test [20] addresses Leukocyte tyrosine kinase receptor (Homo sapiens) (UniProt P29376). The note with it: at 0.1 µM.

The structures appear in SMILES notation.

Mast/stem cell growth factor receptor Kit (Homo sapiens), P10721 [T670I], sequence (P10721 whole entry T670I): as the sequence (P10721 whole entry) above, with T670I counted along it
Leukocyte tyrosine kinase receptor (Homo sapiens), sequence (P29376 whole entry): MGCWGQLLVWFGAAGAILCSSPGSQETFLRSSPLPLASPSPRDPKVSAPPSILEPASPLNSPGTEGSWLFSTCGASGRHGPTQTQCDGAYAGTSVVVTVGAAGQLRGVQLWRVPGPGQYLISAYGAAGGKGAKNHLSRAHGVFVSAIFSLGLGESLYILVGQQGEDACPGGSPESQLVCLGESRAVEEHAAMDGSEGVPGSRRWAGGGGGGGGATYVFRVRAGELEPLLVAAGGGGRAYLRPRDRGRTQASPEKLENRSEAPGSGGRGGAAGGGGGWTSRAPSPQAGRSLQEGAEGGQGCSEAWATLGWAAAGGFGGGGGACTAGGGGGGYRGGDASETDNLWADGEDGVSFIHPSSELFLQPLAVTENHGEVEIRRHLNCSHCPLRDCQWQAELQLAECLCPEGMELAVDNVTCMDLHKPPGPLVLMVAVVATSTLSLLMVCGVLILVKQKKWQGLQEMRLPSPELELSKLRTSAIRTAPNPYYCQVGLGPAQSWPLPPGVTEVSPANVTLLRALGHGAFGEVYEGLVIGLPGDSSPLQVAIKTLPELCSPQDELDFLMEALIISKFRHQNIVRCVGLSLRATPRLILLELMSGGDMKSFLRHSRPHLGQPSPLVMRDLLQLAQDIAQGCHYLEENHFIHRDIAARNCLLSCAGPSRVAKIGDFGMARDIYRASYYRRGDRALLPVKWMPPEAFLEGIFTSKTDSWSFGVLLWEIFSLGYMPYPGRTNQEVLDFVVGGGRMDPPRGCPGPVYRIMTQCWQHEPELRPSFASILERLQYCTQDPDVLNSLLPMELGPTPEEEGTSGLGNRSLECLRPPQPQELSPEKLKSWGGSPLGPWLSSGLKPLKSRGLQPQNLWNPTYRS

As for `CNC(=O)c1sc(-n2cnc3cc(OC)c(OC)cc32)cc1OCc1ccccc1C(F)(F)F`, the inhibition (commonly the relative decrease from the control value, in per cent) in test [1] was 3.59%; in test [2] it was 0.71%; in test [3] it was 7.26%; in test [4], -0.02%; in test [5], 0.52%; in test [6], -2.82%. Moreover, the inhibition in test [7] is -0.34%; in [8] it was 4.23%; in [9], 12.4%; in test [10], 4.06%; in test [11] it was 6.11%; in [12] it was 2.29%. The inhibition was 6.55% in [13]; 1.67% in [14]; 1.95% in test [15]; -0.58% in [16]; 0.44% in [17]; 3.6% in test [18]. In addition, the results for the inhibition in test [19] and in test [20] were 11.9% and 2.32%, respectively.
Take `N#Cc1ccc2c(-c3ccnc(NC4CC4)n3)c(-c3ccc(F)cc3)nn2c1`: the inhibition in test [1] was 0.51%; in test [2], 0.46%; in [3], 0.31%; in [4], -0.51%; in test [5], -0.42%; in test [6] it was -1.62%. Moreover, the inhibition in [7] was -1.11%; in test [8], 1.86%; in test [9], 14.6%; in [10], 3.02%; in [11] it was 20.2%; in test [12], -1.04%. Also, the inhibition in [13] stood at 2.35%; in [14], 1.28%; in test [15] it was 0.73%; in test [16], 0.24%; in test [17], 1.17%; in test [18], 1.08%. Moreover, the inhibition in test [19] came out at 0.11%; in test [20], 1.05%.
`CN(C)CCNC(=O)Nc1ccc(N(C)c2ccnc(Nc3ccc(CS(C)(=O)=O)cc3)n2)cc1`: the inhibition in [1] is 3.84%; in [2], 3.89%; in test [3], -1.93%; in test [4], 1.46%; in [5], 3.2%; in test [6], -1.47%. Moreover, the inhibition in test [7] was -0.17%; in [8], 7.04%; in test [9], 18.9%; in test [10], 13.9%; in test [11], 57.6%; in test [12], 3.66%. Also, the inhibition in test [13] stood at 3.76%; in [14], 4.26%; in test [15] it was 6.89%; in test [16], 11.7%; in test [17] it was 54.1%; in [18], 3.05%. Besides, the inhibition in test [19] was found to be 8.53%; in [20], 3.62%.
As for `c1ccc(-c2n[nH]cc2-c2ccnc(-c3ccc(OCCn4ccnc4)cc3)c2)nc1`, the inhibition in test [1] is 2.03%; in [2], 0.34%; in test [3], 6.98%; in test [4], 0.38%; in test [5], 3.12%; in [6] it was -0.46%. Besides, the inhibition in test [7] was 4.76%; in [8] it was 19.9%; in [9], 65.9%; in test [10], 1.62%; in test [11] it was 11.4%; in [12], 3.19%. For the same compound, the inhibition in test [13] is 19.5%; in test [14], 1.86%; in test [15], 3.3%; in test [16], 1.49%; in test [17], 4.59%; in [18] it was 0.89%. In addition, the inhibition in test [19] was 12.7%; in test [20], 0.8%.
In the case of `O=C(O[C@H]1CN[C@H](C#Cc2cc3ncnc(Nc4ccc5c(ccn5Cc5cc(F)ccc5F)c4)c3s2)C1)N1CCOCC1`, the inhibition is 2.55% in test [1]; 5.05% in test [2]; 1.68% in test [3]; 1.8% in [4]; 1.6% in test [5]; -1.37% in test [6]. The inhibition in test [7] was determined as 0.4%; in test [8] it was 3.78%; in [9], 10.6%; in test [10], 2.29%; in [11], 2.34%; in test [12], 3.87%. Also, the inhibition in test [13] is 3.82%; in test [14], 3.88%; in [15], 2.88%; in test [16], -0.88%; in test [17], -2.32%; in test [18], 2.27%. Also, the values for the inhibition in test [19] and in test [20] were 4.87% and 5.27%, respectively.
`N#Cc1cccc(Nc2ncc(-c3ccccc3)o2)c1`: the inhibition in test [1] was 2.42%; in [2] it was 0.52%; in test [3], 10.7%; in test [4], 0.78%; in test [5] it was 0.35%; in test [6], -1.06%. Moreover, the inhibition in test [7] is -0.94%; in test [8], 3.11%; in [9], 11%; in test [10] it was 19.9%; in test [11] it was 79.6%; in test [12], 1.87%. The inhibition in test [13] stood at 2.5%; in [14] it was 2.85%; in test [15], 35.8%; in test [16], 4.29%; in [17] it was 23.8%; in test [18] it was 2.79%. In addition, the inhibition in test [19] was 1.76%; in test [20], 4.04%.
On to `COc1cc(Nc2ncc(-c3ccccc3)o2)cc(OC)c1`, for which the inhibition in test [1] is 3.63%; in test [2], -0.99%; in test [3] it was 5.5%; in [4], 2.04%; in [5], 1.78%; in test [6], -3.48%. The inhibition in test [7] is -1.92%; in test [8] it was 6.74%; in test [9], 19.3%; in test [10], 78.5%; in test [11], 97.2%; in test [12], 3.13%. Further, the inhibition worked out at 2.77% in test [13]; 21.6% in test [14]; 81.7% in [15]; 33.6% in test [16]; 83.5% in [17]; 2.6% in test [18]. Besides, the inhibition in test [19] was 14.5%; in [20] it was 4.67%.

These data come from ChEMBL document CHEMBL1961873, “Compounds: GSK PKIS; Assays: Nanosyn kinase panel” (2012).
